The nature of test [1]: inhibitors of PAF-induced NFkB signaling in CF airway cells, dose response, cell-based, uHTS hits, panel, cytotoxicity readout (AID 624344). Conditions: CF bronchial epithelial cells, PAF-induced NFkB reporter inhibition, with PAF, run 1; at 79 µM (top of the series) unless noted.
Assay in test [2]: as above
Conditions: CF bronchial epithelial cells, PAF-induced NFkB reporter inhibition, with PAF, run 2; at 79 µM (top of the series) unless noted.

The structures appear in SMILES notation.

As for `c1cnc2ccc(-n3ccnc3)cc2c1`, the inhibition (in general, the drop in the measured response relative to a control, in per cent) in test [1] turned out to be 115%; in test [2], 102%.
The like results for `CC(=O)c1ccc(Nc2ncnc3ccc(Br)cc23)cc1` were, in that order, 91.3% and 98.4%.
The like results for `COc1cc(O)c(CC=C(C)C)c(O)c1C(=O)CCc1ccc(O)cc1` were, in that order, 112% and 104%.
In the case of `CC(=O)Nc1ccc(-c2ccnc3c2CC(C(=O)NCc2ccccc2)O3)cc1` (stereo not drawn), the inhibition was -53.5% in test [1] and -72.7% in test [2].
With `S=c1[nH]nc(-c2ccncc2)n1/N=C/C(Cl)=C\c1ccccc1`, the values for the inhibition in test [1] and in test [2] were 101% and 109%, respectively.
The like results for `C=CCOc1c(OC)cc(/C=N/Nc2cccc(C(=O)O)c2)c(Br)c1Br` were, in that order, 103% and 105%.
The like results for `O=[N+]([O-])c1ccc(Oc2ccc(F)cc2)c2ccncc12` were, in that order, 99.2% and 97.3%.
As for `Cc1c([N+](=O)[O-])c2ccc(O)cc2n1-c1ccccc1`, the inhibition came to 109% in test [1] and 94.8% in test [2].
As to `CC1C(=O)N(Cc2cn(Cc3ccco3)nn2)CCS(=O)(=O)N1Cc1ccc(-c2ccccc2C(F)(F)F)cc1` (stereo not drawn), the inhibition in test [1] turned out to be 97.9%; in test [2], 114%.
The corresponding values for `CCCc1nnc(NC(=O)c2nc(S(=O)(=O)Cc3ccc(C)cc3)ncc2Cl)s1` are 89% and 86.5%.
The like results for `CC(=O)c1c(C)n(-c2ccccc2)c2ccc(O)cc12` were, in that order, 90.8% and 91.5%.
The corresponding values for `NC(=O)c1sc2nccc(Nc3ccccc3)c2c1N` are 117% and 103%.
For `Nc1nc(/C=C/c2cccnc2)nc(-c2ccccc2O)n1`, the inhibition in test [1] was determined as 100%; in test [2] it was 110%.
The corresponding values for `O=C(Nc1ccccc1)Nc1ncc([N+](=O)[O-])s1` are 108% and 96.7%.
The like results for `Cc1cccc(C)c1NS(=O)(=O)c1ccc(-c2cnc(C3CC3)o2)cc1` were, in that order, 112% and 105%.
The like results for `Cc1csc(CNc2ncnc3ccc(-c4ccoc4)cc23)c1` were, in that order, 111% and 99.4%.
Regarding `Nc1nccc(-c2ccc(-n3cnc4ccccc43)cc2)n1`, the inhibition in test [1] is 101%; in test [2], 108%.
With `O=C1N(c2ccccc2C(F)(F)F)O[C@@]1(c1ccccc1)C1CCCCC1`, the inhibition in test [1] came to 99.3%; in test [2], 105%.
The like results for `COc1ccc(NC(=O)Cn2ncn3nc(-c4ccc(OC)cc4)cc3c2=O)cc1` were, in that order, 102% and 107%.
On to `Cc1ccc(S(=O)(=O)CC(CN2CCCCC2)N2CCCCC2)cc1` (stereo not drawn), for which the inhibition in test [1] worked out at 102%; in test [2] it was 109%.
Take `CN(C)CCCN(C(=O)CCS(=O)(=O)c1ccccc1)c1nc2cc3c(cc2s1)OCO3`: the results for the inhibition in test [1] and in test [2] were 88.7% and 73%, respectively.
The corresponding values for `COc1ccccc1-c1cc(NC=O)c2ncc(-c3ccc(F)cc3)n2c1` are 97.7% [at 39.5 µM] and 75.8% [at 39.5 µM].
The corresponding values for `CC(C)=CCc1c(O)cc(O)c2c1OC(c1ccc(O)cc1)CC2=O` (stereo not drawn) are 93.2% and 108%.
The corresponding values for `C=CC[C@@H](CC(=O)N[C@H](CO)Cc1ccccc1)C(=O)NC[C@H](OC(=O)[C@@H](CC=C)Cc1ccc(F)cc1)c1ccccc1` are 101% and 108%.
Turning to `CC(=O)c1cccc(NC(=O)COC(=O)c2ccc(S(C)(=O)=O)c([N+](=O)[O-])c2)c1`, the figures for the inhibition in test [1] and in test [2] were 92.5% and 93.4%, respectively.
The corresponding values for `C[C@H](O)[C@@H]1CN2CCc3c([nH]c4ccc(-c5ccc6c(c5)OCO6)cc34)[C@@H]2C[C@@H]1N(C)C(=O)Nc1ccc(F)cc1` are 99.8% and 107%.
As to `N#CC(C#N)c1ccnc2ccccc12`, the inhibition was 110% in test [1] and 102% in test [2].
The corresponding values for `COc1cccc(-c2cc(NC=O)c3ncc(-c4ccc(C(C)=O)cc4)n3c2)c1` are 84.6% and 93.6%.
The corresponding values for `COc1ccc2nc(Nc3nc(CSc4nc5ccccc5[nH]4)cc(=O)[nH]3)nc(C)c2c1` are 108% and 102%.
The like results for `COc1ccc(OC)c(C2CC(=O)c3c([nH]c(C(=O)OC(C)C)c3C)C2)c1` (stereo not drawn) were, in that order, 51.7% and 64.2%.
Take `O=C(Nc1cccc(Cl)c1)Nc1csc([N+](=O)[O-])c1`: the inhibition came out at 114% in test [1] and 97.5% in test [2].
The corresponding values for `Nc1ncnc(Sc2ccc(Cl)cc2)c1[N+](=O)[O-]` are 101% and 85.6%.
The like results for `COC(=O)N1C(=O)[C@@](c2ccccc2)(C(C)C)N1C(=O)OC` were, in that order, 107% and 104%.
The like results for `COc1ccc(/C=N/NC(=O)c2[nH]c3ccc(Br)cc3c2-c2ccccc2)cc1` were, in that order, 88.4% and 71.3%.
Consider `Cc1cccc(NC(=O)c2cc(-c3ccc(C)s3)nc3ccccc23)n1`, for which the figures for the inhibition in test [1] and in test [2] were 98.5% and 95.4%, respectively.
In the case of `Cc1ccc2c(c1)C(=O)C(=O)N2Cc1ccc(Br)cc1`, the inhibition in test [1] turned out to be 106%; in test [2] it was 113%.
Regarding `COc1ccc(C2=Nn3c(nnc3-c3ccncc3)SC2)cc1`, the inhibition in test [1] amounted to 81.7%; in test [2], 76.5%.
The corresponding values for `Cc1ccc(NC(=O)c2cc(C(=O)c3cc(Cl)ccc3O)cn(-c3ccc(C)cc3)c2=O)cc1` are 65.5% and 96.9%.
Regarding `CC(=O)Oc1c(Br)cc(N(C(C)=O)S(=O)(=O)c2ccccc2)c2ccccc12`, the inhibition was 72.3% in test [1] and 88.1% in test [2].
The corresponding values for `O=S1(=O)CC=C(CSC(=S)NC2CCS(=O)(=O)C2)C1` (stereo not drawn) are 100% and 110%.
The corresponding values for `ON=C1c2ccccc2-c2ccccc21` are 95.8% and 106%.
As for `O=c1c(-c2c(O)cc(O)c3c2O[C@H](c2ccc(O)cc2)CC3)c(-c2ccc(O)cc2)oc2cc(O)cc(O)c12`, the inhibition in test [1] is 105%; in test [2], 102%.
The corresponding values for `COc1ccc2cc3c(N)nn(C(=O)c4ccccc4[N+](=O)[O-])c3nc2c1` are 101% and 111%.
The corresponding values for `COc1ccc(/C=C/C(=O)c2cc(F)ccc2OC(=O)c2ccccc2C)cc1OC` are 4.66% and 90.3%.
